# Data published in PubChem BioAssay.
# Active and inactive are the calls of the source. Rule as the data show it, unless noted: active = inhibition above about 80%; inactive = the rest. Non-standard residues stand in square brackets, D forms with d. Residues, ends and D or L forms follow the SMILES beside them. Dolaproine = CO[C@@H]([C@@H]1CCCN1)[C@@H](C)C(=O)O; Dil = CC[C@H](C)[C@H](NC)[C@@H](CC(=O)O)OC; NMeV = CN[C@H](C(=O)O)C(C)C
# Tests used:
# [1] = LFS_MB_P medulloblastoma growth inhibition, cell-based, chromothripsis tumors, cisplatin or BGB combos (AID 1671449); conditions: LFS_MB_P medulloblastoma cells;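 also: cells exposed for 96 hours; 0% = vehicle DMSO and 100% = killing by high DMSO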
# [2] = HDN33 neuroblastoma growth inhibition, cell-based, chromothripsis tumors, cisplatin or BGB combos (AID 1671450); conditions: HDN33 neuroblastoma cells, stronger effect = higher value;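 also: cells exposed to compound for four days; 0% = vehicle DMSO and 100% = cell killing by high DMSO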
# [3] = ICB984 medulloblastoma cell growth inhibition, synergistic combos for chromothripsis tumors, cisplatin or BGB combos (AID 1671451; call rule not given here;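 also: cells exposed for 96 hours before readout; 0% = vehicle DMSO and 100% = killing by high DMSO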); conditions: ICB984 medulloblastoma cells, drug combinations, stronger effect = higher value
# [4] = LFS_MB_1R medulloblastoma cell growth inhibition, synergistic combos for chromothripsis tumors, cisplatin or BGB combos (AID 1671452); conditions: LFS_MB_1R medulloblastoma cells, stronger effect = higher value;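 also: cells exposed for 96 hours before readout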
# [5] = HTB85 osteosarcoma cell growth inhibition, synergistic combos for chromothripsis tumors, BGB or cisplatin IC20 combos (AID 1671453); conditions: HTB85 osteosarcoma cells, drug combinations, stronger effect = higher value;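 also: cells exposed for 96 hours before readout; 0% = vehicle DMSO and 100% = high DMSO killing control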
# [6] = CRL2098 osteosarcoma cell growth inhibition, synergistic combos for chromothripsis tumors, BGB or cisplatin IC20 combos (AID 1671454); conditions: CRL2098 osteosarcoma cells, drug combinations, stronger effect = higher value;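 also: cells exposed for 96 h before readout; 0% = vehicle DMSO and 100% = killing by high DMSO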
# [7] = HD-MB03 medulloblastoma cell growth inhibition, synergistic combos for chromothripsis tumors, BGB or cisplatin IC20 combos (AID 1671455; in the data active = inhibition above about 83%;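 also: 0% = vehicle DMSO and 100% = high DMSO as cytotoxic control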); conditions: HD-MB03 medulloblastoma cells, stronger effect = higher value
# [8] = UWB1.289 ovarian carcinoma cell growth inhibition, synergistic combos for chromothripsis tumors, BGB or cisplatin combos (AID 1671456); conditions: UWB1.289 ovarian carcinoma cells, stronger effect = higher value;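 also: cells exposed to compound for four days; 0% = vehicle DMSO and 100% = killing by high DMSO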
# [9] = LFS_MB_2R medulloblastoma cell growth inhibition, synergistic combos for chromothripsis tumors, cisplatin combos (AID 1671457); conditions: LFS_MB_2R medulloblastoma cells, stronger effect = higher value;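 also: cells exposed to compound for four days before readout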
# [10] = MDA-MB-436 breast carcinoma cell growth inhibition, synergistic combos for chromothripsis tumors, BGB or cisplatin combos (AID 1671458; call rule not given here;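 also: cells exposed for 96 hours; 0% = vehicle DMSO and 100% = killing by high DMSO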); conditions: MDA-MB-436 breast carcinoma growth inhibition, drug combinations, stronger effect = higher value
# [11] = UWB1.289_BRCA1 ovarian cancer growth, cell-based, BGB or cisplatin combinations (AID 1671459); conditions: UWB1.289 BRCA1 ovarian carcinoma, drug combinations, stronger effect = higher value
# [12] = human astrocyte viability loss, single and combined drugs, cytotoxicity control for chromothriptic childhood tumor combination screen, cell-based, BGB or cisplatin IC20 combos (AID 1671460); conditions: Human astrocytes, drug combinations, stronger effect = higher value;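 also: cells exposed to compounds for 96 hours before viability readout; 0% = vehicle and 100% = killing control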
# [13] = growth inhibition of BT084 medulloblastoma cells, cell-based, ICGC_MB145, cisplatin and BGB IC40 combos (AID 1671461); conditions: drug combinations, stronger effect = higher value;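 also: cells exposed to drugs for 96 hours; 0% = vehicle DMSO and 100% = high DMSO full killing control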
# [14] = growth inhibition of RCMB18 medulloblastoma cells, cell-based, cisplatin and BGB IC40 combos (AID 1671462); conditions: stronger effect = higher value;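 also: cells exposed to compound for four days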
# [15] = growth inhibition of CRL1545 osteosarcoma cells, cell-based, cisplatin and BGB IC20 combos (AID 1671464); conditions: stronger effect = higher value;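 also: cells exposed to compound for 96 hours before readout; 0% = vehicle DMSO and 100% = high DMSO killing control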
# [16] = measured here: combination with BGB IC40, at 0.05 µM
# [17] = measured here: with BGB IC20 combination, at 0.5 µM
# [18] = measured here: with cisplatin IC20 combination, at 0.5 µM
# [19] = measured here: combination with cisplatin, at 0.5 µM
# [20] = measured here: combination with cisplatin, at 5 µM
compound,measurement,setting,value
CC[C@H](C)[C@@H]([C@@H](CC(=O)N1CCC[C@H]1[C@H](OC)[C@@H](C)C(=O)N[C@@H](Cc1ccccc1)C(=O)O)OC)N(C)C(=O)[C@@H](NC(=O)[C@@H](NC)C(C)C)C(C)C (H-[NMeV]V[Dil][Dolaproine]F-OH),inhibition,"[1]; at 0.5 µM, stronger effect = higher value",-34.4% (inactive)
same,inhibition,"[1]; measured here: combination with BGB IC20, at 0.005 µM",-15%
same,inhibition,"[1]; measured here: combination with BGB IC40, at 0.005 µM",-52.5%
same,inhibition,[1]; [16],-31.6%
same,inhibition,"[1]; measured here: combination with cisplatin, at 0.5 µM, stronger effect = higher value",-31.7%
same,inhibition,"[1]; measured here: combination with cisplatin, at 5 µM, stronger effect = higher value",13.5%
same,inhibition,"[2]; BGB combo, at 5 µM",68.3%
same,inhibition,[2]; at 0.5 µM,71.4% (inactive)
same,inhibition,"[2]; cisplatin combo, at 5 µM",69.6%
same,inhibition,[2]; [17],62.6%
same,inhibition,[2]; [18],60.4%
same,inhibition,"[2]; single agent, at 5 µM",96.5%
same,inhibition,"[3]; BGB IC20 combo, at 0.005 µM",-18.1%
same,inhibition,"[3]; BGB IC40 combo, at 0.005 µM",-4.8%
same,inhibition,"[3]; BGB IC40 combo, at 0.05 µM",21.2%
same,inhibition,[3]; at 0.5 µM,-6.87% (inactive)
same,inhibition,"[3]; cisplatin combo, at 0.05 µM",17.4%
same,inhibition,"[3]; cisplatin combo, at 0.5 µM",-3.43%
same,inhibition,"[3]; cisplatin combo, at 5 µM",-11.7%
same,inhibition,"[3]; measured here: 5 uM single agent, at 5 µM",-7.94%
same,inhibition,[4]; at 0.5 µM,-16.4% (inactive)
same,inhibition,[4]; [16],-34.7%
same,inhibition,[4]; [19],-7.82%
same,inhibition,[4]; [20],15.8%
same,inhibition,[5]; at 0.5 µM,55.8% (inactive)
same,inhibition,"[5]; measured here: with BGB IC20, at 0.5 µM",69.6%
same,inhibition,"[5]; measured here: with BGB IC20, at 5 µM",59.7%
same,inhibition,"[5]; measured here: with cisplatin IC20, at 0.5 µM",20.4%
same,inhibition,"[5]; measured here: with cisplatin IC20, at 5 µM",67.1%
same,inhibition,"[5]; single agent, at 5 µM",86.4%
same,inhibition,[6]; at 0.5 µM,35% (inactive)
same,inhibition,"[6]; measured here: combination with BGB at IC20, at 0.5 µM",36.6%
same,inhibition,"[6]; measured here: combination with cisplatin at IC20, at 0.5 µM",9.03%
same,inhibition,[7]; at 0.5 µM,43.8% (inactive)
same,inhibition,"[7]; measured here: combo with BGB at IC20, at 0.5 µM",44.1%
same,inhibition,"[7]; measured here: combo with cisplatin at IC20, at 0.5 µM",39.9%
same,inhibition,[8]; at 0.5 µM,20.2% (inactive)
same,inhibition,"[8]; measured here: inhibition with BGB combination, at 0.05 µM",-13%
same,inhibition,"[8]; measured here: inhibition with cisplatin combination, at 0.05 µM",-3.2%
same,inhibition,[9]; at 0.5 µM,-9.71% (inactive)
same,inhibition,[9]; [19],-31.2%
same,inhibition,[9]; [20],-10.7%
same,inhibition,[10]; at 0.5 µM,50.1% (inactive)
same,inhibition,"[10]; measured here: BGB combination, at 0.5 µM",39.8%
same,inhibition,"[10]; measured here: BGB combination, at 5 µM",58%
same,inhibition,"[10]; measured here: cisplatin combination, at 0.5 µM",45.4%
same,inhibition,"[10]; measured here: cisplatin combination, at 5 µM",73.6%
same,inhibition,"[11]; BGB combination, concentration series, at 5 µM",49.3%
same,inhibition,[11]; at 0.5 µM,26.4% (inactive)
same,inhibition,"[11]; cisplatin combination, concentration series, at 5 µM",53.2%
same,inhibition,[12]; at 0.5 µM,31.9% (inactive)
same,inhibition,"[12]; measured here: combo with BGB IC20, at 0.5 µM",39.5%
same,inhibition,"[12]; measured here: combo with cisplatin IC20, at 0.5 µM",19.9%
same,inhibition,[13]; at 0.5 µM,7.92% (inactive)
same,inhibition,"[13]; cisplatin combination, at 0.5 µM",-4.86%
same,inhibition,"[13]; cisplatin combination, at 5 µM",-10.9%
same,inhibition,"[13]; measured here: BGB IC40 combination 0.05 uM, at 0.05 µM",-19.9%
same,inhibition,"[13]; single agent, at 5 µM",67.2%
same,inhibition,[14]; at 0.5 µM,-11.8% (inactive)
same,inhibition,"[14]; cisplatin combo, at 5 µM",17%
same,inhibition,"[14]; measured here: BGB IC40 combination, at 0.05 µM",-3.82%
same,inhibition,[14]; [19],-17.8%
same,inhibition,"[14]; single agent, at 5 µM",17.3%
same,inhibition,[15]; at 0.5 µM,42.9% (inactive)
same,inhibition,[15]; [17],47.9%
same,inhibition,[15]; [18],39.4%
same,inhibition,"[15]; single agent, at 0.05 µM",-9.33%
same,inhibition,"[15]; single agent, at 5 µM",84.4%
